# Compound activity deposited in PubChem by National Center for Advancing Translational Sciences (NCATS).
# Shiga inhibitor: blocks Shiga toxin action in Vero cells | inhibition, % at 38.7 µM | actives 9.2% (n = 290,000) | Vero cells, Shiga toxin protein synthesis inhibition reporter; in the data active = inhibition mostly above about 28%, no sharp cut-off; inactive = mostly below about 43%; also: 0% is about no effect
# CHX counter: affects cycloheximide protein synthesis inhibition readout, counter-screen | cell reporter, cycloheximide protein synthesis inhibition counterscreen | max response, % | actives 12% (n = 300,000); in the data active = max response mostly above about 13%, no sharp cut-off; inactive = mostly below about 14%; also: read at 38.3 µM for the half of the compounds with a filed dose; 0% is about no effect
# Lassa entry inh: blocks Lassa virus binding to or entry into cells | actives 1.2% (n = 300,000) | Lassa virus pseudotype entry inhibition, cell reporter | Potency, µM (series often up to 37.9 µM), without a hit: at the highest dose activity change, negative = inhibition, most hits filed as inhibitors; calls by dose curve; tested in HEK293 cells; also: potency is read from the fitted curve at half-maximal effect; % is scaled to controls: 0 for no effect and ±100 for the full control effect; nearly all actives have a fitted effect of over 50% in size
# Marburg entry inh: Marburg virus entry inhibition; actives 1.8% (n = 300,000); Marburg virus pseudotyped entry inhibition, cell reporter; Potency, µM (highest dose often 37.8 µM), for inactives: at the highest dose activity change, negative = inhibition, most hits filed as inhibitors; calls by dose curve; tested in HEK293 cells; also: potency is read from the fitted curve at half-maximal effect; % is scaled to controls: 0 for no effect and ±100 for the full control effect
# The depositor's hits bear a star; ? = inconclusive; . = no result shown; [ ] = another dose, or the depositor's remark. Most compounds without a hit are left out; they make up all but 12% or so of the library.
SMILES,Shiga inhibitor,CHX counter,Lassa entry inh,Marburg entry inh
Cc1ccc(C(=O)Nc2ccsc2C(=O)O)cc1,51.5*,38.8*,.,.
Cc1cc(C)cc(Nc2nc3ccccc3n3cnnc23)c1,.,.,25.7%[46.1 µM],-21.2%[46.1 µM]
O=C(/C=C/Nc1ccc([N+](=O)[O-])cc1)c1ccc(Br)cc1,-42.8,2.7,24.9%,-1.0%
CC(=O)Nc1cccc(OCCCNC(=O)c2ccc(C(C)(C)C)cc2)c1,44.6*,25.3*,.,.
N#C/C(=C/c1ccccc1[N+](=O)[O-])c1nc(C2CC2)cs1,42.6,24.8*,-15.1%,-4.0%
Cc1cc(C)c(C)c(S(=O)(=O)N(C)C2CCN(C)CC2)c1C,-8.7,-1.3,0.5%,-6.9%[46.1 µM]
O=C1NC(c2ccccc2)=C(c2nc3ccccc3s2)C(c2ccccc2)N1 (stereo not given),5.1,-1.7,9.2µM*,-21.3%
O=C(CCN1C(=O)C2CC=CCC2C1=O)N1CCN(C2=NCCCC2)CC1 (stereo not given),.,.,.,20.6%
CCOC(=O)/C(=N\Nc1ccc(C(C)=O)cc1)c1csc(Nc2ccccc2)n1,6.2,4.5,?,?
Cc1ccc2c(Cl)cc(Cl)c(OCC(=O)Nc3cc(S(=O)(=O)N(C)C)ccc3C)c2n1,1.6,-1.5,?,3.98µM*
CC(=O)Oc1ccccc1C(=O)Oc1ccc(/C=N/n2cnnc2)cc1,14.9,1.7,0.3%,5.0%
CC/C=C/[C@@H](c1ccccc1)[C@H](C)C(O)CC(=O)SC(C)(C)C (stereo not given in full),35.1,-1.8,.,.
NC(=O)C(c1ccc(Br)cc1)c1ccc(C(=O)c2ccccc2)cc1 (stereo not given),-6.6,23.2*,?,?
O=C(Nc1ccc(F)cc1)c1cc2ccccc2o1,57.7*,46.3*,.,.
COc1ccc(S(=O)(=O)N2CCN(C(=O)c3c(C)nn(-c4ccccc4)c3C)CC2)cc1,.,.,-24.4%,29.2%
COCCNC(=O)c1ccc(-c2csc(C)n2)cc1,88.8*,22.7*,11.8%,12.8%[46.1 µM]
CC(C)c1nnc(NC(=O)c2cc3ccccc3o2)s1,110.5*,32.9*,-15.0%[46.1 µM],41.6%[46.1 µM]
CC(=O)Nc1cccc(NC(=O)Nc2ccc(C)c(Cl)c2)c1,47.6*,29.8*,?,?
Cc1ccccc1-n1c(=O)/c(=C/c2ccco2)s/c1=C(/C#N)C(=O)Nc1ccccc1,.,.,.,-27.8%
COC(=O)c1ccc(/C=N/NC(=O)c2cccc(F)c2)cc1,105.4*,60.8*,?,?
Cc1ccc(NC(=O)C2CCCN(S(=O)(=O)c3ccc(C)cc3)C2)cc1 (stereo not given),.,.,-3.2%[46.1 µM],6.0%[46.1 µM]
O=C(CSc1nnc([C@@H]2CCCN2)o1)c1ccc(Cl)cc1,102.4*,21.9*,-9.2%,1.6%
Cc1ccc(-c2csc(NC(=O)CN3CCOCC3)n2)cc1C,24.3,21.4*,?,5.3%[46.1 µM]
Cc1ccc(Cn2cc(-c3ccccc3)nn2)cc1,86.2*,56.8*,.,.
O=C(CNC(=O)c1ccccc1)OCc1ccc([N+](=O)[O-])cc1,9.4,2.4,2.4%,10.9%
SMILES,Shiga inhibitor,CHX counter,Lassa entry inh,Marburg entry inh
O=C(NCCc1ccccc1)C1CC(=O)N(C2CCCCC2)C1 (stereo not given),-4.1,-2.8,.,.
COc1ccc(OC(=O)c2cnn(-c3ccccc3)c2C)cc1,132.7*,44.9*,-20.2%,?
FC(F)(F)c1cc(Oc2ccccc2Cl)nc(-c2ccccn2)n1,-4.3,1.2,?,?
CCOC(=O)C1(Cc2ccccc2Cl)CCN(C(=O)c2cc(C)on2)CC1,40.3*,28.0*,.,.
CCOC(=O)C1=CN(c2cccc(F)c2)C=C(C(=O)OCC)C1c1cc(OC)c(O)c([N+](=O)[O-])c1,-9.7,0.6,?,-17.0%
Nc1nnc(CSCc2ccc(Cl)cc2)s1,-10.7,-3.0,3.2%,?
COc1ccc2o/c(=N/NC(=O)c3cccs3)c(C(N)=O)cc2c1,70.9*,35.6*,-13.8%[46.1 µM],?
CC(C)CN1CCC(=O)N([C@H](CSc2ccc(Br)cc2)Cc2ccccc2)CC1,-5.2,-2.0,.,.
CC(C)(C)OC(=O)N/N=C\c1ccc(OC(=O)c2cccs2)cc1,97.5*,14.6,-7.5%,?
N/C(=N\NC(=O)c1ccccc1)c1cc2ccccc2oc1=O,-6.0,6.5,.,.
CCOC(=O)N1CCN(S(=O)(=O)c2ccc(C)cc2)C1c1ccc(OC)cc1 (stereo not given),7.9,1.4,23.1µM*,?
CSc1ccc(-c2nnn(CC(=O)Nc3sc4c(c3C#N)CCC(C(C)(C)C)C4)n2)cc1 (stereo not given),.,.,4.8%[46.1 µM],-1.8%[46.1 µM]
O=C(c1ccc2ccccc2c1)N1CCCCC1,-7.1,-3.6,12.9%[46.1 µM],-21.0%[46.1 µM]
CCCOc1ccc(-c2nc(=S)[nH][nH]2)cc1,40.7,8.0,1.9%,?
Cc1ccc(NC(=O)NC(=O)CSc2nnc(-c3ccc(Cl)cc3Cl)n2N)c(C)c1,179.1*,63.8*,14.0%,19.3%
O=C(CNC(=O)c1cccs1)c1ccc(F)cc1,23.9,25.2*,-21.6%,?
C/C(=N/NC(=O)CNC(=O)COc1ccccc1)c1ccco1,-1.1,0.8,-0.7%,?
COc1ccccc1NC(=O)N1CCN(C(=O)Nc2ccccc2OC)CC1,-3.0,-2.1,.,.
COc1ccc(NC(=O)Cc2cccs2)cc1S(=O)(=O)N1CCCCC1,.,.,1µM*,-23.9%
COc1cc(Cl)c(C)cc1NC(=O)c1cc2ccc3cccnc3c2[nH]1,.,.,-8.7%[46.1 µM],.
COc1ccc(-c2c(C)c3ccc(O)cc3oc2=O)cc1,50.0*,53.4*,.,.
COc1ccc(/C=C\C(=O)Oc2cccc(/C=N/NC(=O)Cc3ccc(OC)c(OC)c3)c2)cc1,45.8*,65.1*,22.2%,?
CC(=O)Nc1cc(-c2nc3ccccc3s2)ccc1C,.,.,10.0%[46.1 µM],.
CCOC(=O)c1c(SCC(=O)Nc2nccs2)nc(C)c(C)c1C,36.3*,26.2*,-2.3%,?
COc1cc(OC)c(NC(=O)CN(C)S(=O)(=O)c2ccc3[nH]c(=O)oc3c2)cc1Cl,17.9,-9.1,.,.
SMILES,Shiga inhibitor,CHX counter,Lassa entry inh,Marburg entry inh
Cc1cccc(-c2noc(-c3ccoc3C)n2)c1,100.4*,34.8*,.,.
COc1ccc(-c2nc(NC(=O)CSc3nnc(C)s3)ns2)cc1,33.0*,33.9*,?,26.6%
Cc1ccc(OC(C)C(=O)Nc2ccc(S(=O)(=O)N3CCOCC3)cc2)cc1 (stereo not given),-4.2,7.1,-22.7%,-19.5%
CC1(C)CC2=C(CO1)C(=S)NC(c1ccccc1)N2CC1CCCO1 (stereo not given),-1.7,-0.8,-1.7%,5.2%[46.1 µM]
O=C(Oc1ccc(Nc2ncnc3ccccc23)cc1)c1cccnc1,37.3,-2.6,.,.
CC1CCc2c(sc3nc(C(C)(C)C)nc(N4CCN(C(=O)CCl)CC4)c23)C1 (stereo not given),46.2*,19.8*,?,?
CCOC(=O)N/N=C\c1ccccc1OC/C=C/c1ccccc1,54.9*,34.1*,.,.
Clc1ccc(CSc2snnc2-c2ccccc2)c(Cl)c1,98.5*,43.3*,11.3%,-27.7%
COc1ccc(-c2cc(-c3ccccc3)nc(NN)n2)cc1OC,34.6,16.7*,?,?
CN(Cc1ccccc1)c1ccc(N2C(=O)CCC2=O)cc1[N+](=O)[O-],-3.9,14.5,24.8%,8.3%[46.1 µM]
CC(=O)OCC(NC(=O)C(COCc1ccccc1)NC(=O)OC(C)(C)C)C1OC(n2cc(C)c(=O)[nH]c2=O)C(OC(C)=O)C1OC(C)=O (stereo not given),-2.5,1.2,.,.
CC1(C)CC(=O)c2sc(NC(=O)c3ccccc3)nc2C1,75.1*,33.2*,.,.
Cc1sc(NC(=O)c2ccc(Br)s2)c(C(N)=O)c1C,68.9*,50.6*,?,?
CCCOc1ccc(-c2cnc(N)s2)cc1,64.0*,49.8*,?,?
